From PubChem BioAssay (NCI)
Several values for one entry are separate records, joined by “and”; a condition that tells them apart may be missing. Identical values can stand only once. The panel holds about 83,000 compounds, 20% with a hit somewhere; the sample as a whole holds those more often.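 How to read the values: 0–100, growth inhibition (40 = 60% inhibited); 0, no net growth; -100 to 0, cell death (-40 = 40% of starting cells died; -100 = all dead).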 Activity calls are given as the source filed them. Rule for the calls: active = growth percent below 10; inactive = the rest.

Test system: RPMI-8226 leukemia
Assay: NCI-60 one-dose screen, 48 h (100 = growth as untreated, 0 = no growth, -100 = all killed)
Details: 10 µM unless noted

| Structure (SMILES) | growth |
| --- | --- |
| O=C(/C=C/c1cccc(F)c1)c1cccc(OCCCCOc2cccc(C(=O)/C=C/c3cccc(F)c3)c2)c1 | 8.56% (active) |
| O=S(=O)(NCCCNc1nccc(-c2[nH]c(-c3ccccc3)nc2-c2ccc(F)c(O)c2)n1)c1ccc(C(F)(F)F)cc1 | 16.2% (inactive) |
| O=C(CCCCCCNC(=O)C(O)(O)C(F)(F)F)Nc1ncc(-c2ccccc2)s1 | 14.6% (inactive) |
| CN(C)c1ccc(/C=N/Nc2nc(N/N=C/c3ccc(N(C)C)cc3)nc(N3CCCCC3)n2)cc1 | 32.6% (inactive) |
| NC1[C@H]2CN(c3cnc(C(=O)Nc4cc(F)cc5cccnc45)cn3)C[C@@H]12 (some centres undefined) | 68.9% (inactive) |
| Clc1cccc(/C=N/Nc2nc(N/N=C/c3cccc(Cl)c3)nc(N3CCCCC3)n2)c1 | 72.4% (inactive) |
| CC(Nc1ncnc2ccc(-c3cnc4cnccn34)cc12)c1ccccc1 (centres undefined) | 46.6% (inactive) |
| CN1CCN(c2ccc(Nc3nc(NCCNC(=O)c4ccccc4)c4sccc4n3)cc2)CC1 | 33.4% (inactive) |
| O=C(CSc1nc2ccccc2c(=O)n1-c1ccccc1)N/N=C/c1ccc(Oc2ccc(Cl)cc2)cc1 | 73.3% (inactive) |

Test system: OVCAR-8 ovarian
Assay: as above
Details: 10 µM unless noted

| Structure (SMILES) | growth |
| --- | --- |
| O=C(/C=C/Nc1ccc(S(=O)(=O)Nc2ncccn2)cc1)c1ccc(N=Cc2c(O)[nH]c3ccccc23)cc1 | 101% (inactive) |
| CCCCCN1C(=O)/C(=c2\sc3n(c2=O)C2C(NN=3)N(CC)C(=O)N2CC)c2cccc(C)c21 (centres undefined) | 73.3% (inactive) |
| C#C[C@]1(O)CC[C@H]2[C@@H]3CC=C4c5sc(Nc6ncccc6C)nc5CC[C@]4(C)[C@H]3CC[C@@]21C | 31.1% (inactive) |
| O=C1CSC(c2cn(-c3ccccc3)nc2-c2ccc(Cl)cc2)N1c1ccccc1 (centres undefined) | 104% (inactive) |
| CC(=O)Nc1ccccc1-c1nc2ccccc2s1 | 103% (inactive) |
| O=C(/C=C/c1cccc(Br)c1)c1cccc(OCCCCOc2cccc(C(=O)/C=C/c3cccc(Br)c3)c2)c1 | 105% (inactive) |
| C/C(=C(\c1ccc(O)cc1)c1ccc(OCCN2CCCCCC2)cc1)c1ccc(Cl)cc1 | -73.5% (active) |
| Clc1ccc(CSc2nnc(-c3ccc(Cl)cc3)n2-c2ccccc2)cc1 | 46.3% (inactive) |
| O=C(CCCCCCNC(=O)C(O)(O)C(F)(F)F)Nc1nc2ccccc2s1 | 8.26% (active) |
| CC(C)NC(=O)c1cc(-c2ccc(NC(=O)Nc3ccc(F)c(C(F)(F)F)c3)cc2)nc2cccnc12 | 79.5% (inactive) |
| COc1ccc(-c2cnc(NC(=O)CCCCCCNC(=O)C(O)(O)C(F)(F)F)s2)cc1 | -3.57% (active) |
| C/C=C/CC(C)C(O)[C@H](NC(=O)[C@@H]1CCCN1C(=O)[C@](C)(CC)NC(=O)CCCCCCCCC)C(=O)N[C@@](C)(CC)C(=O)N[C@@H](CCC(N)=O)C(=O)N[C@H](CCC(N)=O)C(=O)NC(C)(C)C(=O)NC(C)(C)C(=O)N[C@@H](CCC(N)=O)C(=O)N[C@H](CC(C)C)C(=O)N[C@H](CO)CC(C)C (some centres undefined) | 42.1% (inactive) and -54.9% (active) |
| CC1CC(=O)C2=C(C1)Nc1ccc(Br)cc1CC2c1c[nH]c2ccc(Br)cc12 (centres undefined) | 66.2% (inactive) |
| CC(C)(C)Nc1nc2c(OCCc3ccccc3)cccn2c1-c1cccc(Oc2ccccc2)c1 | 10.2% (inactive) |
| CCCC/C(=C\c1ccc(O)c(O)c1)C(=O)NC(Cc1ccccc1)C(=O)C(=O)NCCc1ccc(OC)cc1 (centres undefined) | 97.2% (inactive) |
| COC(=O)c1cccc(NC2=C(Cl)C(=O)c3nc(C)ccc3C2=O)c1 | 77.4% (inactive) |
| NC1CC2(CCN(c3cnc(C(=O)Nc4cc(F)cc5cccnc45)cn3)CC2)C1 | 94.6% (inactive) |
| COC(=O)c1ccc(NC2=C(Cl)C(=O)c3nc(C)ccc3C2=O)cc1 | 70.1% (inactive) |
| CC(Nc1c(C#N)cnc2ccc(-c3cncc(-c4n[nH]c(=O)o4)c3)cc12)c1ccccc1 (centres undefined) | 18.1% (inactive) |
| CC(=O)OC[C@]12CC[C@@H](C(=O)/C=C/c3cccnc3)[C@@H]1[C@H]1CC[C@@H]3[C@@]4(C)CC[C@H](OC(C)=O)C(C)(C)[C@@H]4CC[C@@]3(C)[C@]1(C)CC2 | 23.2% (inactive) |

| Structure (SMILES) | growth |
| --- | --- |
| CC(O)c1cccc(/C(N)=N/C(N)=N/c2nc3ccccc3s2)c1 (centres undefined) | 97.2% (inactive) |
| CC(C)=CCC[C@](C)(O)[C@H]1CC[C@]2(C)[C@@H]1CC[C@@H]1[C@@]3(C)CC[C@H](N)C(C)(C)[C@@H]3CC[C@]12C | 98.1% (inactive) |
| Cc1ccc2c(n1)C(=O)C(Cl)=C(Nc1cccc(C)c1C)C2=O | -3.5% (active) |
| C[C@]12CC[C@H]3[C@@H](CC=C4C[C@@H](O)CC[C@@]43C)[C@@H]1CC[C@@H]2[C@](C)(O)CCc1cccnc1 | 62% (inactive) |
| CN1CCN(c2ccc(Nc3nc(NCCCNS(=O)(=O)c4ccc(C(F)(F)F)cc4)c4sccc4n3)cc2)CC1 | -72.2% (active) |
| Cc1ccc2c(n1)C(=O)C(Cl)=C(Nc1cccc(C(F)(F)F)c1)C2=O | 76% (inactive) |
| O=C(CN1CCN(c2cc(=O)[nH]c3ccc(F)cc23)CC1)N(c1ccccc1)c1ccccc1 | 108% (inactive) |
| Cc1[nH]c(C(=O)Nc2ccc(C(N)=O)cc2N2CCOC(C)C2)c(Cl)c1Cl (centres undefined) | 96.8% (inactive) |
| CC1(C)CC[C@]2(C(=O)O)CC[C@]3(C)C(=CC[C@@H]4[C@@]5(C)CC[C@H](NOCCCN)C(C)(C)[C@@H]5CC[C@]43C)[C@@H]2C1 | 95.2% (inactive) |
| Cc1ccc2c(n1)C(=O)C(Cl)=C(Nc1ccc(C#N)cc1)C2=O | 91.5% (inactive) |
| CC(=O)Nc1nc(C)c(-c2csc(Nc3ccccc3)n2)s1 | 52.3% (inactive) |
| O=C(/C=C/c1cccc(F)c1)c1cccc(OCCCCOc2cccc(C(=O)/C=C/c3cccc(F)c3)c2)c1 | 104% (inactive) |
| O=S(=O)(NCCCNc1nccc(-c2[nH]c(-c3ccccc3)nc2-c2ccc(F)c(O)c2)n1)c1ccc(C(F)(F)F)cc1 | 69.7% (inactive) |
| O=C(CCCCCCNC(=O)C(O)(O)C(F)(F)F)Nc1ncc(-c2ccccc2)s1 | -2.23% (active) |
| CN(C)c1ccc(/C=N/Nc2nc(N/N=C/c3ccc(N(C)C)cc3)nc(N3CCCCC3)n2)cc1 | 56.6% (inactive) |
| NC1[C@H]2CN(c3cnc(C(=O)Nc4cc(F)cc5cccnc45)cn3)C[C@@H]12 (some centres undefined) | 87.7% (inactive) |
| Clc1cccc(/C=N/Nc2nc(N/N=C/c3cccc(Cl)c3)nc(N3CCCCC3)n2)c1 | 89.2% (inactive) |
| CC(Nc1ncnc2ccc(-c3cnc4cnccn34)cc12)c1ccccc1 (centres undefined) | 59.7% (inactive) |
| CN1CCN(c2ccc(Nc3nc(NCCNC(=O)c4ccccc4)c4sccc4n3)cc2)CC1 | 62.4% (inactive) |
| O=C(CSc1nc2ccccc2c(=O)n1-c1ccccc1)N/N=C/c1ccc(Oc2ccc(Cl)cc2)cc1 | 59.2% (inactive) |
